The structures appear in SMILES notation. The campaign covered roughly 360,000 compounds. About 10,000 (2.8%) were called active. Another 4% or so got no clear call; they are omitted. Calls follow the shape of the dose curve; as a rule, active = well fitted inhibition curve with a large enough effect; inconclusive = small, poorly fitted or top-dose-only effect; inactive = flat fitted curve, though single readings scatter. The full list was thinned out, with actives kept by preference.

Our source for the max response, negative = inhibition and Potency values is PubChem BioAssay AID720504 (National Center for Advancing Translational Sciences (NCATS), 2013).
% is scaled to controls: 0 for no effect and ±100 for the full control effect; potency is read from the fitted curve at half-maximal effect.

Serine/threonine-protein kinase PLK1 (Homo sapiens), sequence (P53350 whole entry, looked up, the tested form may be a part): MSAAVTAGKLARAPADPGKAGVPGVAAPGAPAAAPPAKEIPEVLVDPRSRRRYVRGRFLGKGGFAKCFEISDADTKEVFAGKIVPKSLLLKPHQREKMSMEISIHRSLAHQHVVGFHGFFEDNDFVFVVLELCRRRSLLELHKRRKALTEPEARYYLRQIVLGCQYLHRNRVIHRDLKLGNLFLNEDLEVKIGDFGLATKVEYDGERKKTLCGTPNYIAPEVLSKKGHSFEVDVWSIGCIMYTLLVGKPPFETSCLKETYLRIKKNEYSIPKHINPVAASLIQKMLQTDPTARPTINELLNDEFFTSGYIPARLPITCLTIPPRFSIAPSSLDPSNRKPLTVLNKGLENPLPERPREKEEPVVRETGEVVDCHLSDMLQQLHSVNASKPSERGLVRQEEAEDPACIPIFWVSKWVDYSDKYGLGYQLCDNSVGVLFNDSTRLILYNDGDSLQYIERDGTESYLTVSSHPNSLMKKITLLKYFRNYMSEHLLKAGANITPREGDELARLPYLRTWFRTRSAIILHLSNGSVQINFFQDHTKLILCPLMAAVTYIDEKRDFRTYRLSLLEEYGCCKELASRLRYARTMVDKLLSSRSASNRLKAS

The assay has as its target Serine/threonine-protein kinase PLK1 (Homo sapiens) (UniProt P53350). The experiment in a line: qHTS for Inhibitors of PLK1-PDB (polo-like kinase 1 - polo-box domain): Primary Screen. Also: nearly all actives have a fitted effect of over 65% in size. As to max response, negative = inhibition: series mostly up to about 57 µM. As to conditions: Plk1 PBD binding of FITC phosphopeptide, fluorescence polarization. The source says: The polo-like kinase 1 (Plk1) is a member of a conserved subfamily of serine / threonine protein kinases that plays a pivotal roles in cell proliferation. It has a C-terminal non-catalytic region called the polo-box domain (PBD) that plays a crucial role in the subcellular localization of the Plk1. […] Furthermore, depletion of the overexpressed Plk1 by RNAi efficiently induces apoptotic cell death in cancer and reduces tumor growth in mouse xenograft models. Thus, targeting Plk1 is an appealing strategy for anti-cancer therapy. Therefore, this project aimed to screen the Molecular Libraries Small Molecule Repository (MLSMR) using a novel approach to find inhibitors that target the Plk1 PBD instead of the conventional N-terminal catalytic domain. This project employed a fluorescence polarization (FP) assay using a FITC-conjugated phospho-9-mer (p-9-mer) peptide and purified human Plk1 PBD protein. The identified small molecule inhibitors of Plk1 PBD can then further be developed into useful tools for biomedical and clinical research that complements or replaces current relevant disease therapy. NIH Chemical Genomics Center [NCGC] NIH Molecular Libraries Probe Centers Network [MLPCN] MLPCN Grant: MH100728 Assay Submitter (PI): Kyung Lee, NCI
Four microliter of 25 nM FITC-p-9-mer + 60 nM Plk1 PBD in buffer solution (final concentrations 25 nM and 60 nM respectively) or 4 uL of 25 nM FITC-p-9-mer (final concentration 25 nM) in buffer will be dispensed into a 1,536 Greiner medium-binding black solid plate. Small molecules at final concentrations of 18 nM to 57 uM and positive control phospho-9-mer (sequence: Ac-PPLHSpTAI-NH2) at final concentrations 26 nM to 57 uM and phospho-13-mer (sequence: Ac-[…]pTAI-NH2) at final concentrations of 1 nM to 2.3 uM will be pin-transferred (23 nL) to the plate via a Kalypsys pin-tool robotics equipped with a 1,536-pin array. The reaction plate will be centrifuged for 1 min at 1000 rpm and incubated at room temperature for 10 min. The FITC fluorescence signals will be read using the PerkinElmer ViewLux plate reader at 480 / 20 nm excitation and 540 / 20 nm S and P polarization emission wavelengths. Reagent bottles will be kept submerged into 4 °C recirculating chiller bath and all liquid lines will be covered with aluminum foil to minimize degradation. Library plates will be screened starting from the lowest to the highest concentrations to minimize compound carryover. Vehicle only plates, with DMSO being pin-transferred instead of compound solutions, will be included regularly throughout the screen to record any systematic shifts in assay signal.
Consider `COc1ccc(C2OC(CCc3ccccc3)Cc3[nH]c(=S)[nH]c(=O)c32)cc1` (configuration not stated), for which the max response, negative = inhibition was -0.658% (inactive).

Consider `CCn1cc(CCC(=O)NCc2ccc(F)cc2)c2ccccc21`, for which the Potency is 23.8 µM (active).

On to `CCCNC(=O)c1cc(C2CCCCN2S(=O)(=O)c2ccc(C#N)cc2)on1` (configuration not stated), for which the max response, negative = inhibition is 6.75% (inactive).

For `Cc1ccc(S(=O)(=O)/N=S(\C)C(C)C)cc1` (configuration not stated), the Potency is 26.7 µM (active).

For `CCCS(=O)(=O)NC(=O)C1(C)CCCN(C(=O)c2cc(C)on2)C1` (configuration not stated), the max response, negative = inhibition was -2.32% (inactive).

Regarding `CCc1nnc(NS(=O)(=O)c2ccc(NC(=S)NC(=O)c3cccs3)cc2)s1`, the Potency was 18.9 µM (active).

Regarding `CC(O)c1nc2ccccc2n1Cc1ccc([N+](=O)[O-])cc1` (configuration not stated), the max response, negative = inhibition was -2.98% (inactive).

`O=C(O)/C=C/C(=O)NNc1ccc([N+](=O)[O-])cc1`: the Potency is 6.7 µM (active).

Take `Cn1nnnc1SCc1cc(=O)[nH]c2ccccc12`: the max response, negative = inhibition is -18.7% (inactive).

Consider `N#Cc1cccc(NC(=O)c2cc(C3CCCCN3C(=O)CCc3ccccc3)on2)c1` (configuration not stated), for which the max response, negative = inhibition is 4.56% (inactive).

With `CCc1nc2ccc(C(=O)NCCNC(C)=O)cn2c1N(CC)Cc1cccc(Br)c1`, the max response, negative = inhibition was -0.869% (inactive).

Consider `COC(=O)c1sc(N2CCN(Cc3ccccc3)CC2)nc1N`, for which the max response, negative = inhibition is -4.47% (inactive).

Regarding `COc1cc2c(=O)n(C)c3ccccc3c2cc1OC`, the max response, negative = inhibition was -8.91% (inactive).

On to `CN1CCN(CCCNC(=O)c2ccc(/C=C3\Oc4ccccc4N(Cc4ccc(Cl)cc4)C3=O)cc2)CC1`, for which the max response, negative = inhibition is -4.87% (inactive).

Turning to `OC[C@@H]1CN(Cc2cccs2)C[C@H](n2cnc3c(NC4CCCC4)ncnc32)O1`, the max response, negative = inhibition was -8.04% (inactive).

For `CCOc1cccc(/C=N/N2C(=O)CSC2=S)c1O`, the Potency is 11.9 µM (active).

Consider `CCN(C(=O)COC(=O)c1sccc1C)c1c(N)n(Cc2ccccc2)c(=O)[nH]c1=O`, for which the max response, negative = inhibition was -3.78% (inactive).

For the compound `CC1CC(=O)N(CC(=O)Nc2cccc(Cl)c2)c2ccccc2S1(=O)=O` (configuration not stated), the max response, negative = inhibition is -2.47% (inactive).

As for `CC(C)(C)NC(=O)C(CCc1ccccc1)n1c(=O)c(-c2ccccc2)nc2ccccc21` (configuration not stated), the max response, negative = inhibition was -22.7% (inactive).

As to `S=c1[nH]nc(-c2cccs2)n1/N=C/c1cccs1`, the Potency is 37.7 µM (active).

`COC(=O)[C@]12CCCCC=C1N(Cc1ccco1)C(=O)[C@H](CC(=O)NCCCCc1ccccc1)C2`: the max response, negative = inhibition is -4.79% (inactive).

Turning to `N#Cc1c(-c2cccs2)nc(SCC(=O)c2ccc(Br)cc2)[nH]c1=O`, the Potency was 26.7 µM (active).

Turning to `Cc1cc(C)cc(NC(=O)C2CCCN2S(=O)(=O)c2cccc3cccnc23)c1` (configuration not stated), the max response, negative = inhibition was -10.9% (inactive).

`CC(C)[C@H](NC(=O)c1ccccc1F)C(=O)Nc1cccc(S(=O)(=O)N2CCOCC2)c1`: the max response, negative = inhibition is 2.03% (inactive).

Regarding `CCCn1c(SCC(=O)Nc2c(C)cccc2C)nnc1C(C)C`, the max response, negative = inhibition is -7.66% (inactive).

As to `O=C(CCNS(=O)(=O)c1ccccc1C(F)(F)F)NCc1ccc2c(c1)OCO2`, the max response, negative = inhibition is -4% (inactive).

`O=C(c1ccc(C(F)(F)F)cc1)C1CCCN(C(=O)c2csnn2)C1` (configuration not stated): the max response, negative = inhibition is 2.18% (inactive).

Regarding `Cn1c(NCc2cccnc2)nc2cc(-c3ccc(F)cc3)sc2c1=O`, the max response, negative = inhibition was -3.07% (inactive).

In the case of `COc1cccc(-c2cc(NC(C)=O)c3ncc(-c4cccc(C(C)=O)c4)n3c2)c1`, the max response, negative = inhibition is -19.9% (inactive).

For `CCOC(=O)c1c(NC(=S)SC)sc(C(=O)N2CCc3ccccc3C2)c1C`, the max response, negative = inhibition was -5.18% (inactive).

As for `C=CCC[C@@H](CCCCC)OC(=O)/C=C/[C@@H](O)[C@H](O)C[C@H](O)CC=C`, the max response, negative = inhibition was -3.6% (inactive).

On to `O=C(Cn1ncc(N2CCCC2)c(Br)c1=O)c1ccc(Cl)cc1`, for which the max response, negative = inhibition was -7.29% (inactive).

Consider `CC(C)Oc1ccc(CC(=O)NNC(=S)Nc2ccc(Br)cc2)cc1`, for which the Potency was 13.4 µM (active).

Take `Cc1ccc(C(=O)N/C(=C\c2ccc(F)cc2)C(=O)NCCN2CCOCC2)cc1`: the max response, negative = inhibition was -16.1% (inactive).

Turning to `COC(=O)[C@]12CCCCC=C1N(Cc1ccccc1)C(=O)[C@H](CC(=O)NCc1ccc(C)o1)C2`, the max response, negative = inhibition was -1.64% (inactive).

`Cc1cc(C)n2c(Nc3c(C)cccc3C)c(CCc3ccccc3)nc2n1`: the max response, negative = inhibition is -7.58% (inactive).

On to `COc1ccc(S(=O)(=O)N2CCCCC2)cc1C(=O)NC1CCS(=O)(=O)C1` (configuration not stated), for which the max response, negative = inhibition was 5.08% (inactive).

As for `CCOc1ccccc1N1CCN(C(=S)Nc2ccc(S(N)(=O)=O)cc2)CC1`, the max response, negative = inhibition was -0.318% (inactive).

On to `COc1ccccc1C(=O)Nc1ccc(C)c(S(=O)(=O)N2CCCCC2)c1`, for which the max response, negative = inhibition was -5.05% (inactive).

With `CC(=O)c1cccc(NC(=O)C2COc3ccccc3O2)c1` (configuration not stated), the max response, negative = inhibition was 2.4% (inactive).

As for `CCCCN1C(=O)C(CC(=O)NCc2cccs2)CC(C(=O)N2CCCCCC2)=C1C` (configuration not stated), the max response, negative = inhibition was -3.48% (inactive).

Take `CC1CCN(C(=S)c2ccc(-c3ccc(Cl)cc3Cl)o2)CC1`: the Potency is 21.2 µM (active).
